This is an account of results in PubChem BioAssay (NCATS).

Unmarked numbers belong to inactive results. Results filed as inconclusive are left out. Calls of active or inactive are those of the source. Unless noted, the call rests on the fitted dose curve; in most records, active means well fitted curve in either direction with a large enough effect (not every such curve was filed as active); inconclusive means small, poorly fitted or top-dose-only effect, or another doubt; inactive means flat fitted curve, though single readings scatter.

Assay [1] in a line: AP1 Signaling Pathway (AID 357). Further: on the % scale 0 is the no-effect control and ±100 the full control effect. To be noted: ME-180 AP-1-bla reporter, EGF-induced, beta-lactamase ratio, 5 h; at 7.69 µM (top of the series) unless noted. In short, it runs like this: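 First, ME-180 AP-1-bla cells were cultured overnight at 37 °C in low-serum Opti-MEM. Next, titrated compounds with EC50 EGF were incubated 5 hours. Finally, CCF4 was added for 2.5 hours and the 460/530 nm ratio recorded.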

The target of assay [2] is Cytochrome P450 1A2 (Homo sapiens) (UniProt P05177). Description: p450-cyp1a2 (AID 410; calls by dose curve; further: potency means the concentration at half of the fitted maximal effect). The procedure, abridged: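 20nM CYP1A2, 100uM Luciferin-ME (=Km), 100mM KPO4; cpd 10 min RT; +NADPH regen, 60 min RT; stop/detect 20 min; luminescence. Normalized to furafylline 57 uM = full inhibition.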
Assay [3] can be described thus: NFAT Signaling Pathway (AID 444).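 Further: carbachol stimulus at about its EC50 of 1 µM final; on the % scale 0 is the no-effect control and ±100 the full control effect.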 As to conditions: Jurkat NFAT-bla M1, carbachol, beta-lactamase ratio, 5 h; at 7.69 µM (top of the series) unless noted. In short, it runs like this: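 Read-out: CCF4 FRET ratio (460 nm/530 nm) after 1 h RT dye loading, used for %activity and AC50 from titration series. Cells: Jurkat NFAT-β-lactamase/M1 line, treated with compound plus 1 uM carbachol for 5 h, 37 °C.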

The nature of assay [4]: Stat Signaling Pathway (AID 446).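 Further: ME-180 cervical cancer cells given 40 pM IL-6 alongside compound; SIE-controlled beta-lactamase reporter measured as 460/530 nm FRET emission ratio; on the % scale 0 is the no-effect control and ±100 the full control effect.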 As to conditions: ME-180 (cervical carcinoma) SIE beta-lactamase reporter, IL-6 stimulated, 5 h; at 7.69 µM (top of the series) unless noted. The procedure, abridged: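 FRET read-out (405 nm excitation, 460/530 nm emission) of a beta-lactamase reporter under a STAT-inducible element in ME-180 cervical carcinoma cells. Cells with compound receive 40 pM IL-6 for 5 h. Values are normalised to AC90 stimulation and AC90 JAK-inhibitor controls.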

Assay [5] concerns the target Glucocorticoid receptor (Homo sapiens) (UniProt P04150). Description: GR-GFP Redistribution (AID 450;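 active means compounds whose dose series gives a full or clear partial fitted curve of increased nuclear translocation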; further: potency means the concentration at half of the fitted maximal effect). To be noted: U2OS GR-GFP nuclear translocation, laser cytometry, 2 h.
Assay [6] has as its target Mitogen-activated protein kinase 10 (Mus musculus) (UniProt Q61831). Description: JNK3 AlphaScreen Assay (AID 530).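 Further: kinase came from lysate of stimulated human HepG2 cells; signal reports phosphorylation of biotinylated GST-cJun 1-79 at Ser73 with 10 µM ATP; on the % scale 0 is the no-effect control and ±100 the full control effect.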 The procedure, abridged: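 Kinase buffer: 20 mM Tris-HCl pH 7.6, 10 mM MgCl2, 1 mM DTT, 0.1 mM Na3VO4, 0.01% Tween-20; ATP 10 uM. Substrate biotin-GST-cJun(1-79), enzyme from activated HepG2 lysates. Detection by Ser73 phospho-antibody AlphaScreen.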
Assay [7] has as its target 3',5'-cyclic-AMP phosphodiesterase 4B (Homo sapiens) (UniProt Q07343). Description: qHTS Assay for Inhibitors of PDE-IV (AID 607; active means well fitted activation curve with a large enough effect in the main read-out, with a control signal flat, not every such curve was filed as active; further: % of control where 0% means no effect). In short, it runs like this: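 Cell-based read-out of cAMP via a modified cyclic nucleotide-gated channel and membrane potential dye (535/590 nm) in HEK293 cells expressing PDE4 endogenously. Compounds tested up to 22.9 uM final; 100 uM RO 20-1724 reference.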
A general note: In qHTS, concentration-response curves come from the screen itself.

Assay [8] deals with Cytochrome P450 3A4 (Homo sapiens) (UniProt P08684). Description: qHTS Assay for Activators of Cytochrome P450 3A4 (AID 885; active means well fitted curve in the direction sought with a large enough effect; an effect the other way counts as inactive or inconclusive; further: nearly all actives have a fitted effect of over 65% in size). In short, it runs like this:
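Luminescent readout of luciferin formed from 25 uM Luciferin-PPXE (KM level) by 20 nM CYP3A4 in 200 mM KPO4, with 60 min NADPH-driven reaction at room temperature after 10 min compound exposure. Ketoconazole (57 uM) defined 100% inhibition.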

Assay [9] concerns the target Cytochrome P450 2C19 (Homo sapiens) (UniProt P33261). Description: qHTS Assay for Inhibitors and Substrates of Cytochrome P450 2C19 (AID 899; active means well fitted curve in the direction sought with a large enough effect; an effect the other way counts as inactive or inconclusive; further: nearly all actives have a fitted effect of over 60% in size; further: potency means the concentration at half of the fitted maximal effect). In short, it runs like this:
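Reactions contain 5nM enzyme, 10uM Luciferin-H EGE (KM) and 50mM KPO4; compound preincubates 10 min at 37C, NADPH regeneration starts turnover for 60 min. Luminescence after detection reagent gives activity.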

For assay [10], the target named is Glucocorticoid receptor (Homo sapiens) (UniProt P04150). Description: GR-EFC Redistribution (AID 451; calls by dose curve; further: potency means the concentration at half of the fitted maximal effect). As to conditions: CHO-K1 GR-EFC translocation, beta-gal luminescence, 2 h. In short, it runs like this: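 Translocation of GR-ED fusion to nuclear EA restores b-gal, read by luminescence after 1 h room-temperature detection. Engineered CHO-K1 biosensor cells, 1,000/well, exposed 2 h at 37 C to titrations up to 46 uM final.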
Chain of Glucocorticoid receptor (Homo sapiens) (P04150 whole entry, looked up, the tested form may be a part): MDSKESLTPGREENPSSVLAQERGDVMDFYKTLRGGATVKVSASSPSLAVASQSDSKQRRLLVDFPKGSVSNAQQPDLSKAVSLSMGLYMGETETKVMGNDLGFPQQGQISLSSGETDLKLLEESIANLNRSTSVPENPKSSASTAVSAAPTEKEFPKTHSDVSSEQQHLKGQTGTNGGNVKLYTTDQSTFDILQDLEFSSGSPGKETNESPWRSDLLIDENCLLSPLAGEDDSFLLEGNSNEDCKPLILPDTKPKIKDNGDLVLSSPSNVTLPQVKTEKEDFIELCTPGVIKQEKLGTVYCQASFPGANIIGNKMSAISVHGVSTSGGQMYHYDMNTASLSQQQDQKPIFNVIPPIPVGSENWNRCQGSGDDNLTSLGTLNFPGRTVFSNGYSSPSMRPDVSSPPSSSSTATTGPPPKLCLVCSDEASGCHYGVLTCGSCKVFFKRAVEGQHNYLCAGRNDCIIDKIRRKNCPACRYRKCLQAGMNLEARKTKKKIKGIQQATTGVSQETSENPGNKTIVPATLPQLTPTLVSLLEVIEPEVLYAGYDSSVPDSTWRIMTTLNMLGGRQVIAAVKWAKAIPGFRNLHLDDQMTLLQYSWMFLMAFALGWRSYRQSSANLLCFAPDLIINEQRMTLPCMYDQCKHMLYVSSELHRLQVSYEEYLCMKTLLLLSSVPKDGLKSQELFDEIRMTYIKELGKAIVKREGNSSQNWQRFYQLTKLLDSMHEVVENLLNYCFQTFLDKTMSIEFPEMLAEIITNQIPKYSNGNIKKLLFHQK

Chain of Cytochrome P450 2C19 (Homo sapiens) (P33261 whole entry, looked up): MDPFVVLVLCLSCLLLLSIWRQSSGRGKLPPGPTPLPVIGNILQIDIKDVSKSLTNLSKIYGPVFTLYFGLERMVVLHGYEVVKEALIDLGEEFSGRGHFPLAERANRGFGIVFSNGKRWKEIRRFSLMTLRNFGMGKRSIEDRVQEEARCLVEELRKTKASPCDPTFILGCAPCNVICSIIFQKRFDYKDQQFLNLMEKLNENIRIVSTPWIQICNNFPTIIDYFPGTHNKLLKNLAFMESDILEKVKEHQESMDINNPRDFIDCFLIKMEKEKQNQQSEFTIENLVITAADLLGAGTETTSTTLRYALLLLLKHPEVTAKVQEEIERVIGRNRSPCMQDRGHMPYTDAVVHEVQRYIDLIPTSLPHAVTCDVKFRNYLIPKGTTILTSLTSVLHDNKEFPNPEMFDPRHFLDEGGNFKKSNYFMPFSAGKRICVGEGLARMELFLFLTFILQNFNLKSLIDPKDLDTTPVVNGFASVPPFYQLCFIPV
Chain of Cytochrome P450 1A2 (Homo sapiens) (P05177 whole entry, looked up): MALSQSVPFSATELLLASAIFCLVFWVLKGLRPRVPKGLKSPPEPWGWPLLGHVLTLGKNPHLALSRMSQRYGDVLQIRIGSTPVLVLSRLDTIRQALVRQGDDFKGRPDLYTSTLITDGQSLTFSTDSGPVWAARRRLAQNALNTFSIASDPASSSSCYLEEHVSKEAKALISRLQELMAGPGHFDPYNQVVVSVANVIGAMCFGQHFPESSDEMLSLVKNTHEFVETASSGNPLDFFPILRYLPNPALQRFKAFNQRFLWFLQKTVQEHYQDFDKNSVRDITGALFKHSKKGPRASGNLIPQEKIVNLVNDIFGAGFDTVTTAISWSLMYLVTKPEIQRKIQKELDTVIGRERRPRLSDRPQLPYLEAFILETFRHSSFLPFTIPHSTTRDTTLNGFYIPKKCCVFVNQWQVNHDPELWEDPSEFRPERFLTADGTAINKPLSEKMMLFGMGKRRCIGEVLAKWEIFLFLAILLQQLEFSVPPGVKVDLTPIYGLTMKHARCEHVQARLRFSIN
Chain of 3',5'-cyclic-AMP phosphodiesterase 4B (Homo sapiens) (Q07343 whole entry, looked up): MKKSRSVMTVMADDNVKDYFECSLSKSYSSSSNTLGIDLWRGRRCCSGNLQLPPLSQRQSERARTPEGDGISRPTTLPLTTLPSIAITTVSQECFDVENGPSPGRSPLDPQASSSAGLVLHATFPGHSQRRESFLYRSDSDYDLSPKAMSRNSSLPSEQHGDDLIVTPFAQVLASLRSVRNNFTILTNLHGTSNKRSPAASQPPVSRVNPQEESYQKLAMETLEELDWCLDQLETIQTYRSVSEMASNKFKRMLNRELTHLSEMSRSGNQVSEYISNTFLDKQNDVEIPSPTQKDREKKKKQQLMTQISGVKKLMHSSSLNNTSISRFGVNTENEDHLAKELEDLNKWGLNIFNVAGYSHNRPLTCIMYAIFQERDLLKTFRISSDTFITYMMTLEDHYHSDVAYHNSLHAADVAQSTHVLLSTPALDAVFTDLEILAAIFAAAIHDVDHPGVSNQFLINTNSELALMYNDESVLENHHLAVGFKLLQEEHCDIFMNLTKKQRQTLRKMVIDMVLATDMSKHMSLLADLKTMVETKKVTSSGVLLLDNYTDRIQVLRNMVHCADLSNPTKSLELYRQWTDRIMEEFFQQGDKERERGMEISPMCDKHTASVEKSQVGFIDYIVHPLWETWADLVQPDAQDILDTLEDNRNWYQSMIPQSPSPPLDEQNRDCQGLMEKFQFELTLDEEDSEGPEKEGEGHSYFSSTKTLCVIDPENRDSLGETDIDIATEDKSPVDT
Chain of Cytochrome P450 3A4 (Homo sapiens) (P08684 whole entry, looked up): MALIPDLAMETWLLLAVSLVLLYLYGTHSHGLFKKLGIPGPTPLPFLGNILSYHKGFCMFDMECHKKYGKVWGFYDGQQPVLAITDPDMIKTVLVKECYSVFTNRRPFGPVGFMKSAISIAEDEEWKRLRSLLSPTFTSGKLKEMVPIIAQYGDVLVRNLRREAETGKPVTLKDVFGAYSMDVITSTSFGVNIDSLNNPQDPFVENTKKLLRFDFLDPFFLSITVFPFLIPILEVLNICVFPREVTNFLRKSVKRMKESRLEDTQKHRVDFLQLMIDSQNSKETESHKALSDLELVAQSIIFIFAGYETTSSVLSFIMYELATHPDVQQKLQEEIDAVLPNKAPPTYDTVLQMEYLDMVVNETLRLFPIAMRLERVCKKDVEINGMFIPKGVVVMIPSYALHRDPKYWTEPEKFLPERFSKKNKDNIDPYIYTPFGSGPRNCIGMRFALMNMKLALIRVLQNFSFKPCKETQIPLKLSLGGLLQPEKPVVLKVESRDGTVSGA

For the compound `Oc1ccc(CCNCc2cc3c(cc2Br)OCO3)cc1`, the activity change, negative = inhibition was -4.32% in assay [1], -17% in assay [3] and 0.159% [at 11.4 µM] in assay [6]. The Potency is 1 µM (active) in [2], greater than 46 µM in assay [5] and 5.01 µM (active) in [9]. The activity, negative = inhibition in assay [4] is 9.31%. For the same compound, the result in assay [7] was inactive. For the same compound, the activity change, positive = activation in assay [8] is -36.4% [at 11.4 µM].

Turning to `CC(=O)O/C(=C1/C[C@H]2[C@@H]3CC=C4C[C@@H](OC(C)=O)CC[C@]4(C)[C@@H]3CC[C@]2(C)C1=O)C(F)(F)F`, the values for the activity change, negative = inhibition in [1] and in assay [6] were -23.8% and -0.565% [at 11.4 µM], respectively. Further, the results for the Potency in assay [2], in assay [5] and in [10] were 5.01 µM (active), greater than 46 µM and greater than 9.22 µM, respectively. In addition, in assay [4], the activity, negative = inhibition was -16.9%. Moreover, the outcome in assay [7] was inactive.

In the case of `COC(=O)[C@@H]1c2cc3c(c(O)c2[C@@H](O)C[C@]1(C)O)C(=O)c1c(O)cc2c(c1C3=O)O[C@H]1O[C@@]2(C)[C@@H](O)[C@H](N(C)C)[C@H]1O`, the activity change, negative = inhibition was -3.96% in [1], 6.8% in assay [3] and -5.17% [at 11.4 µM] in [6]. In [4], the activity, negative = inhibition is -3.22%. Further, the Potency in assay [5] is greater than 46 µM; in assay [10] it was greater than 9.22 µM. For the same compound, the call in assay [7] was inactive.

As to `N[C@H](Cn1cc(I)c(=O)[nH]c1=O)C(=O)O`, the values for the activity change, negative = inhibition in assay [1] and in assay [3] were 10.7% [at 38 µM] and -6.62% [at 38 µM], respectively. For the same compound, the Potency entry in [2], in assay [6] and in [9] was “inactive” in each case. Besides, in assay [4], the activity, negative = inhibition is -6.5% [at 38 µM]. For the same compound, the Potency in assay [10] was greater than 46 µM. Besides, the compound was classed as inactive in assay [7].

Regarding `C[C@H]1CC[C@@]2(NC1)O[C@@H]1C[C@@H]3[C@@H]4CC=C5C[C@@H](O)CC[C@]5(C)[C@@H]4CC[C@]3(C)[C@H]1[C@@H]2C`, the Potency entry in assay [2] was “inactive”. Further, the figures for the activity change, negative = inhibition in [3] and in [6] were 24.2% and -0.366% [at 11.4 µM], respectively. In addition, the activity, negative = inhibition in [4] was 7.42%. Besides, the Potency in [5] was greater than 46 µM. Also, the result in [7] was inactive.

As for `O=C(O)c1cc(N=Nc2ccc([As](=O)(O)O)cc2)ccc1O`, the activity change, negative = inhibition in assay [1] is 6.37%; in assay [3] it was 6.3%; in assay [6], 2.47% [at 11.4 µM]. The Potency entry in assay [2] and in assay [9] was “inactive” in each case. Also, the activity, negative = inhibition in assay [4] was -0.258%. Moreover, the Potency in assay [10] was greater than 9.22 µM. Moreover, in [7], the outcome was inactive.
